Data published in PubChem BioAssay AID1851 (National Center for Advancing Translational Sciences (NCATS), 2009).
Screen size: about 16,000 compounds; about 5,700 (36%) were called active. Roughly 24% stayed inconclusive and do not appear here. Calls come from the whole dose curve; as a rule, active = well fitted curve in the direction sought with a large enough effect; inconclusive = small, poorly fitted or top-dose-only effect, or effect the other way; inactive = no such curve, though single readings can be large or run the other way. Some of the results follow.

target: Cytochrome P450 1A2 (Homo sapiens) (UniProt P05177); assay: Cytochrome panel assay with activity outcomes; settings: recombinant CYP, pro-luciferin dealkylation, luminescence, p450-cyp1a2; series mostly up to 57.1 µM
% is set by controls: 0 for no effect and ±100 for the full control effect.

Chain of Cytochrome P450 1A2 (Homo sapiens) (P05177 whole entry, looked up): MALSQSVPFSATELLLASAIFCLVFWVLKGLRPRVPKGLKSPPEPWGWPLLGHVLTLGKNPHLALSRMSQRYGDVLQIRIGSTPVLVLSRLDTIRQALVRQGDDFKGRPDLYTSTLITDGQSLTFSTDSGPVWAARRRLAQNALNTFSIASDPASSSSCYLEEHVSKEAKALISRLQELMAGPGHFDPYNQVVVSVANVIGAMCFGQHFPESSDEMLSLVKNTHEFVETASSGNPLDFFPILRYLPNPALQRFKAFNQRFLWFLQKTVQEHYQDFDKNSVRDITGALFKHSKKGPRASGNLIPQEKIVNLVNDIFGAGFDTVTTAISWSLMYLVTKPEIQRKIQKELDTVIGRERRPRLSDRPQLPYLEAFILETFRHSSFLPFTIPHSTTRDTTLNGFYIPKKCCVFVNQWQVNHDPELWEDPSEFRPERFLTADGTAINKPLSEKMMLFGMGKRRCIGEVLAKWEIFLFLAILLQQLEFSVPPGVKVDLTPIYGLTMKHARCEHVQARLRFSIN

AC50, active:
CC(C)Sc1cc(N2CCCC2)nc(-c2ccc(F)cc2)n1 0.631 µM
C=CCN(CC=C)C(=S)NC(=O)c1ccc(OC)c(Br)c1 0.562 µM
O=c1cnc2cnc(Oc3ccccc3)nc2n1CCc1ccccc1 3.16 µM
C[C@@H](C(=O)Nc1ccc2ccccc2c1)[C@@H]1C[C@@]1(C)[C@@H](NC(=O)c1ccncc1Cl)c1ccccc1 25.1 µM
Clc1ccccc1-c1nccc(NCc2ccccc2)n1 3.16 µM
Cc1cc(C)c(C#N)c(Oc2ccc(F)cc2)n1 2.51 µM
CS(=O)(=O)Nc1cccc(-c2cncnc2Nc2ccc(F)cc2)c1 5.01 µM
COC(=O)c1cc2c(ccn2-c2ccc(F)cc2)n1CC(C)C 0.501 µM
CN=C1N[C@H](c2ccccc2)N(c2ccccc2)S1 1.26 µM
CN(C)c1ccnc(Oc2ccc(Cl)cc2)c1C#N 2.51 µM
FC(F)(F)c1ccccc1-c1ccc2ncnc(NCc3cccnc3)c2c1 1 µM
Cc1cccc(NC(=O)c2onc3c2CCCC3)c1C 2.24 µM
O=C(NN=C1c2ccccc2-c2ccccc21)c1ccccn1 0.501 µM
CC(/C=N/n1c(-c2cccnc2)n[nH]c1=S)=C\c1ccccc1 0.141 µM
c1ccc(CCc2cccnc2)nc1 0.398 µM
CCCN1CC=C2C(C#N)=C(N)C(C#N)(C#N)C(c3cc(OC)ccc3OC)C2C1 (stereo not drawn) 31.6 µM
CCOc1ccc(N2C(=O)CS/C2=N/NC(=O)COc2ccc3ccccc3c2)cc1 14.1 µM
Cc1ccc(C(=O)Nc2ccccc2Oc2ccccc2)cc1[N+](=O)[O-] 12.6 µM
COC(=O)CSc1ccc(C#N)c(SCC(=O)OC)c1 25.1 µM
O=C(N/N=C1\CCCc2ccccc21)c1ccc([N+](=O)[O-])cc1Cl 15.8 µM
CNc1ccc(Br)cc(C(=O)/C=C/c2ccc3c(c2)OCO3)c1=O 3.16 µM
COc1ccccc1CNc1ccnc(-c2cccc(C#N)c2)n1 0.794 µM
O=C(N/N=C/c1ccc(Cl)cc1Cl)c1cccc(F)c1 1.78 µM
CCNC(=S)NNC(=O)CCn1c2ccccc2c2ccccc21 2.82 µM
C=CCN1CCN(c2nc3ccccc3nc2C#N)CC1 0.1 µM
CC(=O)Nc1nnc(SCc2ccc(F)cc2)s1 10 µM
COc1ccc(CNc2ccnc(-c3ccccc3Cl)n2)c(OC)c1 5.01 µM
COc1ccc(/C=N/NC(=O)c2ccn[nH]2)cc1COc1ccc(F)cc1 8.91 µM
O=c1c2c(nc3c(-c4ccccc4)c[nH]n13)CCC2 5.62 µM
O=C(C/C=N/OCc1ccc(Cl)cc1Cl)c1ccc(Cl)cc1 2.82 µM
O=C1OCCC1Sc1nnc(-c2ccc(O)cc2)o1 (stereo not drawn) 2.24 µM
CCC(C)N1C(=O)S/C(=C/c2ccc(Sc3nc4ccccc4[nH]3)o2)C1=O (stereo not drawn) 2 µM
O=C(NCCN1CCCCC1)c1ccc(I)cc1 25.1 µM
O=C(NCCc1ccccc1)C(=O)NN=C1CCCC1 12.6 µM
Cc1ccc(S(=O)(=O)N[C@H](C(=O)Oc2ccc3c(C(F)(F)F)cc(=O)oc3c2)c2ccccc2)cc1 1.78 µM
COCCn1c(=O)c(-c2cccc(C#N)c2)nc2cnc(N3CCNCC3)nc21 10 µM
COc1cnc(SCc2ccc(Cl)cc2)nc1Cl 12.6 µM
Cc1cc(C)n(C(=O)c2cc3ccccc3c(=O)o2)n1 7.08 µM
NC(=NCc1ccc(Cl)c(Cl)c1)NC(=O)c1nc(Cl)c(N)nc1N 10 µM
CCCC/C=C/C(NC(=O)c1cccs1)c1ccccc1 (stereo not drawn) 1.58 µM
CC(=O)NCCNc1ncnc2ccc(-c3cccc(NS(C)(=O)=O)c3)cc12 15.8 µM
O=c1cnc2cnc(N3CCOCC3)nc2n1C[C@H]1CCCO1 10 µM
COc1ccc(-c2nc3ccccc3c(=O)n2N)cc1 25.1 µM
O=c1c(-c2cccc(Cl)c2)nc2cncnc2n1-c1ccccc1 2 µM
Cc1ccc2nc(NC(=O)CSc3nc4c(c(=O)n3C)SC(C)C4)sc2c1 (stereo not drawn) 5.01 µM
COCCNc1ccnc(-c2ccccc2C)n1 12.6 µM
Cc1cccc(NC(=S)c2nc3ccccc3s2)c1 1.12 µM
O=C(N/N=C/c1c[nH]c2ccccc12)c1ccn(Cc2ccc(Cl)cc2Cl)n1 0.708 µM

AC50, inactive:
CC(C)CN1CCCC2(CCN(C(=O)c3cccc(F)c3)CC2)C1
Nc1ccc(CCNc2ncnc3c2ncn3[C@@H]2O[C@@H](CO)[C@H](O)[C@@H]2O)cc1
CCn1cc(C(=O)O)c(=O)c2cc(F)c(N3CCN[C@@H](C)C3)c(F)c21
C=CCOc1ccc(CNC(C)(C)CO)cc1OCC
O=C1c2ccccc2C(=O)N1CC1c2ccccc2CCN1S(=O)(=O)c1ccccc1 (stereo not drawn)
O=c1c2c(n3cnnc3n1-c1ccccc1)-c1ccccc1CC21CCCCC1
Cc1ccc2nc(N3CCN(S(=O)(=O)c4ccc5c(c4)OCCO5)CC3)c(C#N)cc2c1
CN1CCN([C@@H](c2ccccc2)c2ccc(Cl)cc2)CC1
N=C(N)SCCN
Cc1ccc(/C=N\NC(=O)c2cc(OCC(F)(F)F)ccc2OCC(F)(F)F)cc1
O=C(CN1CCN(Cc2ccccc2)CC1)c1ccc(Br)cc1
CN1CC[C@@]2(CCCN(C(=O)c3cccn3C)C2)C1
S=C(S)O[C@@H]1C[C@@H]2C[C@H]1[C@@H]1CCC[C@H]21
C/C=C\C[C@H](C)[C@H](O)[C@H]1C(=O)N[C@@H](CC)C(=O)N(C)CC(=O)N(C)[C@@H](CC(C)C)C(=O)N[C@@H](C(C)C)C(=O)N(C)[C@@H](CC(C)C)C(=O)N[C@@H](C)C(=O)N[C@@H](C)C(=O)N(C)[C@@H](CC(C)C)C(=O)N(C)[C@@H](CC(C)C)C(=O)N(C)[C@@H](C(C)C)C(=O)N1C
CCc1cc2c(=O)c(-c3nc4ccccc4n3C)c(C)oc2c(CN(CC)CC)c1O
Nc1cc(-c2nn[nH]n2)ccc1F
CCN(CC)CCC(=O)Nc1ccc2c(c1)N(C(=O)CN(CC)CC)c1ccccc1CC2
CCN(CC)S(=O)(=O)c1ccc2c(c1)nc(SCC(=O)N1CCOCC1)n2-c1ccccc1OC
COc1cccc2c1C(=O)c1c(O)c3c(c(O)c1C2=O)C[C@](O)(C(=O)CO)C[C@H]3O[C@@H]1C[C@H](N)[C@H](O)[C@H](C)O1
O=C(CN1C(=O)c2ccccc2S1(=O)=O)Nc1ccccc1
COC(=O)C(C(=O)OC)C(C[N+](=O)[O-])c1ccc(OC)c(OC)c1 (stereo not drawn)
CC(=O)Nc1c(C(=O)N2CCOCC2)cnn1-c1ccc(C)c(C)c1
CC(C)CN1CCC2(CC1)CCN(S(=O)(=O)c1ccccc1)CC2
COc1cccc(CNc2ccc(F)c(Cl)c2)c1O
COc1cc(CNCCc2ccccc2)ccc1OCC(=O)NC(C)(C)C
CCCS(=O)(=O)N1CCCC(C(=O)NCC2CCCO2)C1 (stereo not drawn)
CCCCn1nc2cc(C(=O)NCCCCc3ccccc3)ccc2c1OCC
O=C(O)CSCNC(=O)CC12CC3CC(CC(C3)C1)C2
O=C(O)c1ccccc1-c1ccccc1C(=O)Nc1ccccc1

activity, negative = inhibition, inactive:
Clc1ccccc1C(Nc1ncccn1)Nc1ncccn1 -16.9% [at 11.4 µM]
Cc1cc(NC(=O)C2=C(O)c3ccccc3S(=O)(=O)N2C)no1 -6.66% [at 25.6 µM]
O[C@@H](c1cc([C@@]23C[C@H]4CC[C@@H]2C[C@H](C4)C3)nc2c(Cl)cc(Cl)cc12)[C@@H]1CCCCN1 -10.5% [at 2.29 µM]
C#C[C@@]1(OC(C)=O)CC[C@@H]2[C@@H]3CCC4=C[C@@H](OC(C)=O)CC[C@H]4[C@H]3CC[C@]21C -7.62% [at 25.6 µM]
COc1cc2c3cc1Oc1cc(ccc1O)C[C@@H]1c4c(cc(OC)c(O)c4Oc4ccc(cc4)C[C@H]3[N+](C)(C)CC2)CC[N+]1(C)C -5.47% [at 11.4 µM]
CC[C@@H]1OC(=O)[C@H](C)[C@H](O[C@@H]2C[C@](C)(OC)[C@H](O)[C@H](C)O2)[C@H](C)[C@H](O[C@@H]2O[C@@H](C)C[C@@H](N(C)C)[C@@H]2O)[C@](C)(O)C[C@H](C)C(=NOCOCCOC)[C@H](C)[C@H](O)[C@]1(C)O -3% [at 25.6 µM]
O=C(O)c1cc2ccccc2c(Cc2cc3ccccc3c(C(=O)O)c2O)c1O (tested in a mixture with another compound) -10.6% [at 25.6 µM]
CC(=O)OC[C@@H]1O[C@@H](O/N=C2/C[C@@H](O)[C@@H](O)[C@@H]3[C@@H]4C(=O)N(C(C)(C)C)C(=O)[C@H]4CC[C@H]23)[C@H](OC(C)=O)[C@H](OC(C)=O)[C@@H]1OC(C)=O -2.28% [at 11.4 µM]
O=C(O)c1cc(=O)[nH]c(=S)[nH]1 -10.7% [at 2.29 µM]
O=C(C[C@@H]1C=Cc2ccccc2N1C(=O)c1ccccc1)c1ccccc1 -23.2% [at 2.29 µM]
CCN1C(=O)[C@H]2[C@H]3[C@H](O)[C@H](O)C/C(=N/OC)[C@@H]3CC[C@@H]2C1=O -3.89% [at 11.4 µM]
NC(=O)N[C@H]1NC(=O)NC1=O -5.86% [at 25.6 µM]
CCOC(=O)N/N=C1/C[C@@H](O)[C@@H](O)[C@@H]2[C@@H]3C(=O)N(CC)C(=O)[C@H]3CC[C@@H]12 -5.68% [at 11.4 µM]
CCc1cc2c(nc1CC)CCN(CC/C(C)=N/OC[C@@H](O)COCc1ccco1)C2 -8.65% [at 11.4 µM]
CO[C@@H]1COC(=O)[C@H]2CCCN2C(=O)[C@@H](C)COC(=O)CCC[C@H]1C 6.36% [at 11.4 µM]
C=C(CC)C(=O)c1ccc(OCC(=O)O)c(Cl)c1Cl -13.9% [at 25.6 µM]
